This is an account of results in the supplement of paper PMC3545927.

Some of the results follow. How many sequences the whole screen found active is unknown.

For this assay, the target named is furin, P09958. Kind of assay: furin cleavage Z-score vs untreated control; higher = more cleavage, active = 3.5 or more, inactive = 1 or less, 8 variable residues between constant flanks. Summed up: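 The cleavage Z-score is the log read count relative to furin-free reactions, lowess-adjusted and scaled by median absolute deviation. Counts came from sequencing DNA released from bead-bound 8-mer peptide–cDNA fusions after digestion with purified furin for 7.5, 15 or 30 min.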
Sequence of furin, P09958 (P09958 whole entry, the tested form may be a part): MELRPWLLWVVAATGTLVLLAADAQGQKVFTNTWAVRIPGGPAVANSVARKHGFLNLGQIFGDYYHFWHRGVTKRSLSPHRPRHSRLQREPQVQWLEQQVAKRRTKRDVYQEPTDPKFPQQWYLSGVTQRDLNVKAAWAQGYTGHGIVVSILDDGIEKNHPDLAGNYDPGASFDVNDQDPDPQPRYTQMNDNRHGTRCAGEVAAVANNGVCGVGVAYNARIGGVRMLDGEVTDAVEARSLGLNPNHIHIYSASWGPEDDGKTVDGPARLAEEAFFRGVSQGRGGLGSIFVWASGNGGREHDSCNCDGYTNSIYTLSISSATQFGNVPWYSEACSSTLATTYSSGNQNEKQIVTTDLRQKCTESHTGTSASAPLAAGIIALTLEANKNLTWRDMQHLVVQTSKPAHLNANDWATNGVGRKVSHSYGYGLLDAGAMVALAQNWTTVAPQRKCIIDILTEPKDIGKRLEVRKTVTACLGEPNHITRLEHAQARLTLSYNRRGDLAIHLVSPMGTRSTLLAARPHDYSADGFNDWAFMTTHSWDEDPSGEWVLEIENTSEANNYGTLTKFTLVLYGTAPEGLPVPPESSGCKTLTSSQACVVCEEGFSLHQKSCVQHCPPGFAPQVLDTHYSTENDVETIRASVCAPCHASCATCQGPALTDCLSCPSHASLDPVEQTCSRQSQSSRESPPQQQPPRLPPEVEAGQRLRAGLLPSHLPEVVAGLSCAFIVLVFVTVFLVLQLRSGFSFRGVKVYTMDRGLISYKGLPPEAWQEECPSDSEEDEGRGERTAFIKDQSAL
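Note: purified furin at 1:10 enzyme:substrate in 50 mM HEPES pH 7.5.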

As to CASTVCSAHLAGNASASA [HC2510], the “furin cleavage Z-score” value reads like this: (7.5 min) 0.637 (inactive); (15 min) 0.629 (inactive); (30 min) 0.755 (inactive).

In the case of CATCNRRKKEAGNASASA [FS-1492], the “furin cleavage Z-score” value (7.5 min) was 0.181 (inactive), the “furin cleavage Z-score” value (15 min) amounted to 1.51 and the “furin cleavage Z-score” value (30 min) was determined as 1.86.

Regarding CAALNRTGRSAGNASASA [FS-748], the “furin cleavage Z-score” value (7.5 min) is 9.18 (active), the “furin cleavage Z-score” value (15 min) is 11.6 (active) and the “furin cleavage Z-score” value (30 min) is 9.72 (active).

Take CAALNRRKKQAGNASASA [FS-747]: the “furin cleavage Z-score” value runs as follows: (7.5 min) 3.62 (active); (15 min) 5.46 (active); (30 min) 3.99 (active).

Turning to CAELSRTGRSAGNASASA [FS-22], the “furin cleavage Z-score” value is 3.94 (active) (7.5 min), 5.44 (active) (15 min) and 5.19 (active) (30 min).

Turning to CASRVRTGRSAGNASASA [FS-1417], the “furin cleavage Z-score” value by setting is: (7.5 min) 9.44 (active); (15 min) 9.57 (active); (30 min) 7.69 (active).

With CAMLAEQFKQAGNASASA [HC1022], the “furin cleavage Z-score” value runs as follows: (7.5 min) 1.62; (15 min) -0.39 (inactive); (30 min) 0.514 (inactive).

Turning to CASCSSNVSVAGNASASA [HC1553], the “furin cleavage Z-score” value reads like this: (7.5 min) 1.25; (15 min) -0.606 (inactive); (30 min) 0.334 (inactive).

With CAVVCCSDSYAGNASASA [HC2051], the “furin cleavage Z-score” value (7.5 min) is -1.19 (inactive), the “furin cleavage Z-score” value (15 min) was 0.168 (inactive) and the “furin cleavage Z-score” value (30 min) was -0.153 (inactive).

For the sequence CAYGLRDARSAGNASASA [FS-900], the “furin cleavage Z-score” value (7.5 min) was -0.0484 (inactive), the “furin cleavage Z-score” value (15 min) is -0.398 (inactive) and the “furin cleavage Z-score” value (30 min) was -0.0248 (inactive).

As for CAEVPCHRGSAGNASASA [HC2396], the “furin cleavage Z-score” value (7.5 min) was 0.0196 (inactive), the “furin cleavage Z-score” value (15 min) was 1.61 and the “furin cleavage Z-score” value (30 min) is 1.87.

CAPYILKRGSAGNASASA [NG2]: the “furin cleavage Z-score” value was 1.17 (7.5 min), 0.28 (inactive) (15 min) and 0.586 (inactive) (30 min).

As to CAGRRLARGSAGNASASA [HC1254], the “furin cleavage Z-score” value is, setting by setting: (7.5 min) 3.43; (15 min) 4.7 (active); (30 min) 6.13 (active).

In the case of CAQDARRARSAGNASASA [FS-845], the “furin cleavage Z-score” value is 6 (active) (7.5 min), 7.49 (active) (15 min) and 7.26 (active) (30 min).

As to CAYGRRRRRSAGNASASA [FS-519], the “furin cleavage Z-score” value is 9.52 (active) (7.5 min), 10.7 (active) (15 min) and 8.36 (active) (30 min).

Regarding CAGSCRRARSAGNASASA [FS-1333], the “furin cleavage Z-score” value is, setting by setting: (7.5 min) 8.24 (active); (15 min) 6.66 (active); (30 min) 7.27 (active).

CAVAYQATVCAGNASASA [HC954]: the “furin cleavage Z-score” value was -0.525 (inactive) (7.5 min), -0.292 (inactive) (15 min) and -0.577 (inactive) (30 min).

Regarding CAMFDSSVLCAGNASASA [HC916], the “furin cleavage Z-score” value is, setting by setting: (7.5 min) -1.5 (inactive); (15 min) -1.04 (inactive); (30 min) 0.432 (inactive).

For CADGRRFRQAAGNASASA [FS-1668], the “furin cleavage Z-score” value by setting is: (7.5 min) -1.15 (inactive); (15 min) -1.53 (inactive); (30 min) -0.448 (inactive).

For the sequence CAICTTPCSGAGNASASA [HC1944], the “furin cleavage Z-score” value (7.5 min) is -1.41 (inactive), the “furin cleavage Z-score” value (15 min) was -0.982 (inactive) and the “furin cleavage Z-score” value (30 min) is 0.0737 (inactive).

Take CASTPCSVHLAGNASASA [HC2530]: the “furin cleavage Z-score” value is, setting by setting: (7.5 min) -0.933 (inactive); (15 min) 0.438 (inactive); (30 min) 1.38.

For the sequence CALHVWIPPLAGNASASA [HC589], the “furin cleavage Z-score” value by setting is: (7.5 min) 1.25; (15 min) 1.42; (30 min) 0.509 (inactive).

Take CAGRRRRHRSAGNASASA [FS-532]: the “furin cleavage Z-score” value is 9.48 (active) (7.5 min), 10.3 (active) (15 min) and 6.94 (active) (30 min).

On to CARSGAPTYSAGNASASA [HC421], for which the “furin cleavage Z-score” value runs as follows: (7.5 min) 0.424 (inactive); (15 min) -0.13 (inactive); (30 min) -0.882 (inactive).

CAAWRHRARSAGNASASA [HC1620]: the “furin cleavage Z-score” value reads like this: (7.5 min) 0.0962 (inactive); (15 min) 1.9; (30 min) 1.59.

Consider CARSGRSRSRAGNASASA [FS-1926], for which the “furin cleavage Z-score” value reads like this: (7.5 min) -0.645 (inactive); (15 min) -0.505 (inactive); (30 min) -1.41 (inactive).

As for CASRRRRARSAGNASASA [FS-872], the “furin cleavage Z-score” value by setting is: (7.5 min) 8.77 (active); (15 min) 9.73 (active); (30 min) 7.27 (active).

As to CAIPKRLRRSAGNASASA [FS-35], the “furin cleavage Z-score” value is 1.85 (7.5 min), 0.768 (inactive) (15 min) and 1.2 (30 min).

With CARSGRRRRSAGNASASA [FS-88], the “furin cleavage Z-score” value by setting is: (7.5 min) 5.85 (active); (15 min) 5.32 (active); (30 min) 4.99 (active).

CAPPRRLRRSAGNASASA [FS-841]: the “furin cleavage Z-score” value runs as follows: (7.5 min) 5.16 (active); (15 min) 4.08 (active); (30 min) 3.48.

Take CAILNAASLAAGNASASA [HC537]: the “furin cleavage Z-score” value reads like this: (7.5 min) -1.87 (inactive); (15 min) -0.982 (inactive); (30 min) 0.861 (inactive).

On to CATTPCYGSWAGNASASA [HC77], for which the “furin cleavage Z-score” value was 0.0798 (inactive) (7.5 min), 1.4 (15 min) and -0.0858 (inactive) (30 min).

For CALAHGVRVLAGNASASA [HC236], the “furin cleavage Z-score” value is 0.101 (inactive) (7.5 min), 1.37 (15 min) and 0.879 (inactive) (30 min).

In the case of CAPPRRRRRSAGNASASA [FS-948], the “furin cleavage Z-score” value runs as follows: (7.5 min) 8.33 (active); (15 min) 8.78 (active); (30 min) 7.37 (active).

Take CAPPWRLRRSAGNASASA [FS-1383]: the “furin cleavage Z-score” value was 9.19 (active) (7.5 min), 9.31 (active) (15 min) and 7.39 (active) (30 min).

With CAPPRRRARSAGNASASA [FS-72], the “furin cleavage Z-score” value was 11.2 (active) (7.5 min), 10.8 (active) (15 min) and 7.57 (active) (30 min).

For CARSTRDRRSAGNASASA [FS-1273], the “furin cleavage Z-score” value is 11.6 (active) (7.5 min), 13.1 (active) (15 min) and 9.03 (active) (30 min).

CAPTDPRRRSAGNASASA [HC215]: the “furin cleavage Z-score” value is 0.57 (inactive) (7.5 min), 3.28 (15 min) and 0.563 (inactive) (30 min).

CASDPCSAHLAGNASASA [HC2491]: the “furin cleavage Z-score” value is -0.0824 (inactive) (7.5 min), 0.0077 (inactive) (15 min) and 0.561 (inactive) (30 min).

Regarding CAFTPCSAHLAGNASASA [HC2467], the “furin cleavage Z-score” value is -2.12 (inactive) (7.5 min), -1.48 (inactive) (15 min) and -1.08 (inactive) (30 min).

As to CATTPCSKSWAGNASASA [HC1894], the “furin cleavage Z-score” value (7.5 min) was 0.86 (inactive), the “furin cleavage Z-score” value (15 min) is -0.828 (inactive) and the “furin cleavage Z-score” value (30 min) is 1.43.

As for CALVGAPLGGAGNASASA [HC230], the “furin cleavage Z-score” value is, setting by setting: (7.5 min) 0.473 (inactive); (15 min) 0.0326 (inactive); (30 min) -0.438 (inactive).

With CAEYPCHRPSAGNASASA [HC2329], the “furin cleavage Z-score” value runs as follows: (7.5 min) -1.31 (inactive); (15 min) -1.61 (inactive); (30 min) 0.059 (inactive).

CAWWRRRRRSAGNASASA [FS-1503]: the “furin cleavage Z-score” value is, setting by setting: (7.5 min) 12.2 (active); (15 min) 12.2 (active); (30 min) 8.61 (active).

On to CAWLIRRRRSAGNASASA [FS-1180], for which the “furin cleavage Z-score” value is 13.7 (active) (7.5 min), 13.5 (active) (15 min) and 11.2 (active) (30 min).

In the case of CARSTRDVQAAGNASASA [FS-3212], the “furin cleavage Z-score” value is, setting by setting: (7.5 min) 6.84 (active); (15 min) 7.38 (active); (30 min) 6.15 (active).

For CAFYNRRRRSAGNASASA [FS-528], the “furin cleavage Z-score” value is 10.4 (active) (7.5 min), 10.5 (active) (15 min) and 8.75 (active) (30 min).
